# According to publication PMC11006913:
# Positions count from the first letter of the chain named.
# Assays:
# Assay in all cases: PBM; 200 nM protein, PBS
# Settings in all cases: dsDNA, one strand shown
# NKX2-5 [1] = biological target: NKX2-5 (Homo sapiens, UniProt P52952 125-210, R139K)
# NKX2-4 [2] = biological target: T1, NKX2-4 (Homo sapiens, UniProt Q9H2Z4 175-261, P217L)
# T1 sequence: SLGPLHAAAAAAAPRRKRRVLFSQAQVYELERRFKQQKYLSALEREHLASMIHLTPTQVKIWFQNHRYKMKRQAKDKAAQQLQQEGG
# NKX2-4 [3] = biological target: T2, NKX2-4 (Homo sapiens, UniProt Q9H2Z4 175-261, T231S)
# T2 sequence: T1 sequence with L43P, T57S
# NKX2-4 [4] = biological target: T3, NKX2-4 (Homo sapiens, UniProt Q9H2Z4 175-261)
# T3 sequence: T1 sequence with L43P
# NKX2-6 [5] = biological target: T4, NKX2-6 (Homo sapiens, UniProt A6NCS4 118-204, R150C)
# T4 sequence: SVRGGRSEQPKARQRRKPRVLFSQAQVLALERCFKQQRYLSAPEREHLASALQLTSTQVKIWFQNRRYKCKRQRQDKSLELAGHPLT
# NKX2-6 [6] = biological target: T5, NKX2-6 (Homo sapiens, UniProt A6NCS4 118-204)
# T5 sequence: T4 sequence with C33R
# NKX2-4 [7] = biological target: T6, NKX2-4 (Homo sapiens, UniProt Q9H2Z4 175-261, R246Q)
# T6 sequence: T1 sequence with L43P, R72Q
# NKX2-6 [8] = biological target: T7, NKX2-6 (Homo sapiens, UniProt A6NCS4 118-204, F151L)
# T7 sequence: T4 sequence with C33R, F34L
# NKX3-2 [9] = biological target: NKX3-2 (Homo sapiens, UniProt P78367 192-278, P234S)
# Sequence of NKX3-2 (Homo sapiens, UniProt P78367 192-278, P234S) (P78367 192-278 P234S): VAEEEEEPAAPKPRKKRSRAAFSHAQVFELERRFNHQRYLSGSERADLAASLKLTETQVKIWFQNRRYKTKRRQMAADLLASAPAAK
# NKX2-5 [10] = biological target: NKX2-5 (Homo sapiens, UniProt P52952 125-210)
# Sequence of NKX2-5 (Homo sapiens, UniProt P52952 125-210) (P52952 125-210): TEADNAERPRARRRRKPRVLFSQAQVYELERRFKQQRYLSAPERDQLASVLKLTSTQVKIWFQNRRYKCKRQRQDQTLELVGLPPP
# NKX3-2 [11] = biological target: NKX3-2 (Homo sapiens, UniProt P78367 192-278)
# Sequence of NKX3-2 (Homo sapiens, UniProt P78367 192-278) (P78367 192-278): as the sequence (P78367 192-278 P234S) above, with S43P counted along it
# HOXB4 [12] = biological target: HOXB4 (Homo sapiens, UniProt P17483 148-234)
# Sequence of HOXB4 (Homo sapiens, UniProt P17483 148-234) (P17483 148-234): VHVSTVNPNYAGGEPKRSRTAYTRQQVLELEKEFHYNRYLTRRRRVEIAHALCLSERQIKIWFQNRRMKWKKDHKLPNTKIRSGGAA
# HOXB6 [13] = biological target: HOXB6 (Homo sapiens, UniProt P17509 132-218, K202E)
# Sequence of HOXB6 (Homo sapiens, UniProt P17509 132-218, K202E) (P17509 132-218 K202E): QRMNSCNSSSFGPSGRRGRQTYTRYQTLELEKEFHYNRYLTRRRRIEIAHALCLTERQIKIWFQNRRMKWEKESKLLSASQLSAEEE
# HOXA2 [14] = biological target: HOXA2 (Homo sapiens, UniProt O43364 129-215, R185T)
# Sequence of HOXA2 (Homo sapiens, UniProt O43364 129-215, R185T) (O43364 129-215 R185T): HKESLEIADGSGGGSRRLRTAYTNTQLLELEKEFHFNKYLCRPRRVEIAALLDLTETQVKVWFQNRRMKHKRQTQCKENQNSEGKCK
# HOXB4 [15] = biological target: HOXB4 (Homo sapiens, UniProt P17483 148-234, V174I)
# Sequence of HOXB4 (Homo sapiens, UniProt P17483 148-234, V174I) (P17483 148-234 V174I): as the sequence (P17483 148-234) above, with V27I counted along it
# HOXA2 [16] = biological target: HOXA2 (Homo sapiens, UniProt O43364 129-215, R185K)
# Sequence of HOXA2 (Homo sapiens, UniProt O43364 129-215, R185K) (O43364 129-215 R185K): as the sequence (O43364 129-215 R185T) above, with T57K counted along it
# HOXA2 [17] = biological target: HOXA2 (Homo sapiens, UniProt O43364 129-215, Y150S)
# Sequence of HOXA2 (Homo sapiens, UniProt O43364 129-215, Y150S) (O43364 129-215 Y150S): as the sequence (O43364 129-215 R185T) above, with Y22S, T57R counted along it
# HOXA2 [18] = biological target: HOXA2 (Homo sapiens, UniProt O43364 129-215)
# Sequence of HOXA2 (Homo sapiens, UniProt O43364 129-215) (O43364 129-215): as the sequence (O43364 129-215 R185T) above, with T57R counted along it
# HOXB6 [19] = biological target: HOXB6 (Homo sapiens, UniProt P17509 132-218)
# Sequence of HOXB6 (Homo sapiens, UniProt P17509 132-218) (P17509 132-218): as the sequence (P17509 132-218 K202E) above, with E71K counted along it
# Sequence of NKX2-5 (Homo sapiens, UniProt P52952 125-210, R139K) (P52952 125-210 R139K): as the sequence (P52952 125-210) above, with R15K counted along it
sequence,measurement,setting,value
AGTACTTA,binding signal,NKX2-5 [1],"12.9 upbm affinity estimate (log intensity, higher = more binding, comparable within an allelic series)"
same,binding signal,NKX2-4 [2],"12.6 upbm affinity estimate (log intensity, higher = more binding, comparable within an allelic series)"
same,binding signal,NKX2-4 [3],"13.1 upbm affinity estimate (log intensity, higher = more binding, comparable within an allelic series)"
same,binding signal,NKX2-4 [4],"12.5 upbm affinity estimate (log intensity, higher = more binding, comparable within an allelic series)"
same,binding signal,NKX2-6 [5],"12 upbm affinity estimate (log intensity, higher = more binding, comparable within an allelic series)"
same,binding signal,NKX2-6 [6],"13.8 upbm affinity estimate (log intensity, higher = more binding, comparable within an allelic series)"
same,binding signal,NKX2-4 [7],"13.1 upbm affinity estimate (log intensity, higher = more binding, comparable within an allelic series)"
same,binding signal,NKX2-6 [8],"11.2 upbm affinity estimate (log intensity, higher = more binding, comparable within an allelic series)"
same,binding signal,NKX3-2 [9],"12.6 upbm affinity estimate (log intensity, higher = more binding, comparable within an allelic series)"
same,binding signal,NKX2-5 [10],"12.8 upbm affinity estimate (log intensity, higher = more binding, comparable within an allelic series)"
same,binding signal,NKX3-2 [11],"12.7 upbm affinity estimate (log intensity, higher = more binding, comparable within an allelic series)"
CACTTTAA,binding signal,NKX2-5 [1],"12.4 upbm affinity estimate (log intensity, higher = more binding, comparable within an allelic series)"
same,binding signal,NKX2-4 [2],"12.5 upbm affinity estimate (log intensity, higher = more binding, comparable within an allelic series)"
same,binding signal,NKX2-4 [3],"12.9 upbm affinity estimate (log intensity, higher = more binding, comparable within an allelic series)"
same,binding signal,NKX2-4 [4],"12.3 upbm affinity estimate (log intensity, higher = more binding, comparable within an allelic series)"
same,binding signal,NKX2-6 [5],"11.7 upbm affinity estimate (log intensity, higher = more binding, comparable within an allelic series)"
same,binding signal,NKX2-6 [6],"13.4 upbm affinity estimate (log intensity, higher = more binding, comparable within an allelic series)"
same,binding signal,NKX2-4 [7],"13 upbm affinity estimate (log intensity, higher = more binding, comparable within an allelic series)"
same,binding signal,NKX2-6 [8],"10.7 upbm affinity estimate (log intensity, higher = more binding, comparable within an allelic series)"
same,binding signal,NKX3-2 [9],"12.5 upbm affinity estimate (log intensity, higher = more binding, comparable within an allelic series)"
same,binding signal,NKX2-5 [10],"12.4 upbm affinity estimate (log intensity, higher = more binding, comparable within an allelic series)"
same,binding signal,NKX3-2 [11],"12.6 upbm affinity estimate (log intensity, higher = more binding, comparable within an allelic series)"
ACCCGGGC,binding signal,NKX2-5 [1],"8.96 upbm affinity estimate (log intensity, higher = more binding, comparable within an allelic series)"
same,binding signal,NKX2-5 [10],"8.92 upbm affinity estimate (log intensity, higher = more binding, comparable within an allelic series)"
CTAATTGC,binding signal,NKX2-5 [1],"10.9 upbm affinity estimate (log intensity, higher = more binding, comparable within an allelic series)"
same,binding signal,HOXB4 [12],"12.9 upbm affinity estimate (log intensity, higher = more binding, comparable within an allelic series)"
same,binding signal,HOXB6 [13],"9.81 upbm affinity estimate (log intensity, higher = more binding, comparable within an allelic series)"
same,binding signal,HOXA2 [14],"13.1 upbm affinity estimate (log intensity, higher = more binding, comparable within an allelic series)"
same,binding signal,HOXB4 [15],"13.7 upbm affinity estimate (log intensity, higher = more binding, comparable within an allelic series)"
same,binding signal,HOXA2 [16],"13.5 upbm affinity estimate (log intensity, higher = more binding, comparable within an allelic series)"
same,binding signal,HOXA2 [17],"10.7 upbm affinity estimate (log intensity, higher = more binding, comparable within an allelic series)"
same,binding signal,HOXA2 [18],"12.6 upbm affinity estimate (log intensity, higher = more binding, comparable within an allelic series)"
same,binding signal,NKX2-5 [10],"11.1 upbm affinity estimate (log intensity, higher = more binding, comparable within an allelic series)"
same,binding signal,HOXB6 [19],"11.8 upbm affinity estimate (log intensity, higher = more binding, comparable within an allelic series)"
CGGACCCG,binding signal,NKX2-5 [1],"8.84 upbm affinity estimate (log intensity, higher = more binding, comparable within an allelic series)"
same,binding signal,HOXB4 [12],"8.04 upbm affinity estimate (log intensity, higher = more binding, comparable within an allelic series)"
same,binding signal,HOXB6 [13],"8.97 upbm affinity estimate (log intensity, higher = more binding, comparable within an allelic series)"
same,binding signal,HOXB4 [15],"7.9 upbm affinity estimate (log intensity, higher = more binding, comparable within an allelic series)"
same,binding signal,NKX2-5 [10],"8.79 upbm affinity estimate (log intensity, higher = more binding, comparable within an allelic series)"
same,binding signal,HOXB6 [19],"9 upbm affinity estimate (log intensity, higher = more binding, comparable within an allelic series)"
CCACTTTA,binding signal,NKX2-5 [1],"12.7 upbm affinity estimate (log intensity, higher = more binding, comparable within an allelic series)"
same,binding signal,NKX2-4 [2],"12.6 upbm affinity estimate (log intensity, higher = more binding, comparable within an allelic series)"
same,binding signal,NKX2-4 [3],"13 upbm affinity estimate (log intensity, higher = more binding, comparable within an allelic series)"
same,binding signal,NKX2-4 [4],"12.5 upbm affinity estimate (log intensity, higher = more binding, comparable within an allelic series)"
same,binding signal,NKX2-6 [5],"12 upbm affinity estimate (log intensity, higher = more binding, comparable within an allelic series)"
same,binding signal,NKX2-6 [6],"13.5 upbm affinity estimate (log intensity, higher = more binding, comparable within an allelic series)"
same,binding signal,NKX2-4 [7],"13.1 upbm affinity estimate (log intensity, higher = more binding, comparable within an allelic series)"
same,binding signal,NKX2-6 [8],"10.8 upbm affinity estimate (log intensity, higher = more binding, comparable within an allelic series)"
same,binding signal,NKX3-2 [9],"13 upbm affinity estimate (log intensity, higher = more binding, comparable within an allelic series)"
same,binding signal,NKX2-5 [10],"12.7 upbm affinity estimate (log intensity, higher = more binding, comparable within an allelic series)"
same,binding signal,NKX3-2 [11],"13.1 upbm affinity estimate (log intensity, higher = more binding, comparable within an allelic series)"
